Reference: PubChem BioAssay (Tox21)
Several values for one entry are separate records, joined by “and”; a condition that tells them apart may be missing. Equal entries are not always repeated. More than one record can exist for a structure, and the calls need not agree. Activity calls are given as the source filed them. Where a call stands in place of a potency, no number is given. Unless noted, the call rests on the fitted dose curve; in most records, active means well fitted curve in the direction sought with a large enough effect in the repeat runs; inconclusive means weak or mixed curves; inactive means no such curve, though single readings can be large; an effect the other way counts as inactive or inconclusive.

How the values were obtained:
[1] = qHTS assay to identify small molecule antagonists of the glucocorticoid receptor (GR) signaling pathway - cell viability counter screen (AID 720693); conditions: GR-bla HeLa viability, CellTiter-Glo luminescence, 18 h, with 5 nM dexamethasone present; series mostly up to 58.5 µM; further: nearly all actives have a fitted effect of over 55% in size
[2] = qHTS assay for identifying genotoxic compounds that show differential cytotoxicity against isogenic chicken DT40 cell lines with known DNA damage response pathways - wild type cell line (AID 743012); conditions: DT40 wild type chicken cells viability, CellTiter-Glo, 40 h; series mostly up to 68.4 µM; further: nearly all actives have a fitted effect of over 60% in size; further: potency means the concentration at half of the fitted maximal effect
In short: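 Wild type DT40, 300 cells/well, ~0.5 h settle at 37 C/5% CO2; compounds in DMSO added by pintool; 40 h at 37 C/5% CO2; CellTiter-Glo, 30 min RT; luminescence.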

[3] = qHTS assay for identifying genotoxic compounds that show differential cytotoxicity against isogenic chicken DT40 cell lines with known DNA damage response pathways - Rev3 mutant cell line (AID 743014); conditions: chicken DT40 Rev3-/- viability, CellTiter-Glo, 40 h; series mostly up to 68.4 µM; further: nearly all actives have a fitted effect of over 55% in size; further: potency means the concentration at half of the fitted maximal effect
[4] = qHTS assay to identify small molecule antagonists of the androgen receptor (AR) signaling pathway - cell viability counter screen (AID 743033; further: nearly all actives have a fitted effect of over 45% in size); conditions: AR-bla HEK293 viability, CellTiter-Glo luminescence, 16 h; series mostly up to 58.5 µM
[5] = qHTS assay to identify small molecule antagonists of the androgen receptor (AR) signaling pathway using the MDA cell line - cell viability counter screen (AID 743041; further: nearly all actives have a fitted effect of over 45% in size); conditions: MDA-kb2 viability, CellTiter-Fluor, 16 h, cells co-treated with R1881 androgen agonist; series mostly up to 70.3 µM
In short: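 Same-well cytotoxicity was assessed by CellTiter-Fluor in MDA-kb2 AR-luc cells after 16 h of compound treatment under R1881 agonism.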

[6] = qHTS assay to identify small molecule antagonists of the thyroid receptor (TR) signaling pathway (AID 743065); conditions: GH3.TRE-Luc, T3-stimulated luciferase inhibition, 23.5 h; series mostly up to 70.3 µM; further: nearly all actives have a fitted effect of over 55% in size
In short: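 GH3.TRE-Luc rat pituitary cells (two TREs driving luciferase) were dosed with compound, then stimulated with 1 nM T3 (final) for 23.5 h at 37 C. ONE-Glo luminescence was the read-out, with CellTiter-Fluor fluorescence as the cytotoxicity counter-screen.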

[7] = system: thyroid hormone receptor (rat, GH3 cells); assay: qHTS assay to identify small molecule agonists of the thyroid receptor (TR) signaling pathway (AID 743066; calls by dose curve); conditions: GH3.TRE-Luc cells, TR agonist luciferase, 24 h; series mostly up to 83.9 µM
[8] = molecular target: Estrogen receptor (Homo sapiens) (UniProt P03372); assay: qHTS assay to identify small molecule antagonists of the estrogen receptor alpha (ER-alpha) signaling pathway (AID 743069; active means well fitted curve in the direction sought with a large enough effect in the signal ratio in the repeat runs, not every such curve was filed as active; inconclusive means weak or mixed curves, or effect the other way; inactive means no such curve, though single readings can be large or run the other way; the % refers to the signal ratio; further: potency means the concentration at half of the fitted maximal effect); conditions: HEK293 ER-alpha-UAS-bla, beta-lactamase ratio, antagonist mode; series mostly up to 69.4 µM
In short: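 Reporter cells (ER-alpha-bla, HEK293 background) are conditioned overnight in stripped-serum medium (2% charcoal-stripped FBS). Compound and 17beta-estradiol exposure runs 18 hr at 37C, 5% CO2.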

[9] = qHTS assay to identify small molecule antagonists of the estrogen receptor alpha (ER-alpha) signaling pathway - cell viability counter screen (AID 743074; calls by dose curve;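 further: HEK293 cells carrying ER-alpha-UAS-bla reporter stimulated with 17beta-estradiol; nearly all actives have a fitted effect of over 45% in size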); conditions: ERalpha-bla HEK293 viability, CellTiter-Glo luminescence, 18 h; series mostly up to 69.4 µM
[10] = molecular target: Estrogen receptor (Homo sapiens) (UniProt P03372); assay: qHTS assay to identify small molecule agonists of the estrogen receptor alpha (ER-alpha) signaling pathway (AID 743075; calls by dose curve;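 further: HEK293 GripTite cells with ER-alpha and UAS-driven beta-lactamase reporter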; further: potency means the concentration at half of the fitted maximal effect); conditions: HEK293 ER-alpha-UAS-bla, beta-lactamase FRET ratio, 18 h; series mostly up to 70.1 µM
[11] = molecular target: Estrogen receptor (Homo sapiens) (UniProt P03372); assay: qHTS assay to identify small molecule agonists of the estrogen receptor alpha (ER-alpha) signaling pathway using the BG1 cell line (AID 743079); conditions: BG1Luc4E2 cells, ERE-luciferase agonist, 22 h; series mostly up to 70.3 µM; further: nearly all actives have a fitted effect of over 20% in size; further: potency means the concentration at half of the fitted maximal effect
[12] = qHTS assay to identify small molecule antagonists of the estrogen receptor alpha (ER-alpha) signaling pathway using the BG1 cell line (AID 743080; calls by dose curve;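 further: BG1 cells stimulated with 17beta-estradiol alongside compound; nearly all actives have a fitted effect of over 25% in size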); conditions: BG1Luc4E2 ERE-luciferase antagonist mode, luminescence; series mostly up to 70.3 µM
In short: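 Luminescence from a 4×ERE-luciferase reporter in BG1-Luc-4E2 cells served as read-out. Cells, pre-cultured 5 days in stripped-serum phenol-red-free medium, were exposed to compound with 17beta-estradiol co-stimulation for 21.5 h at 37 C.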

[13] = qHTS assay to identify small molecule antagonists of the estrogen receptor alpha (ER-alpha) signaling pathway using the BG1 cell line - cell viability counter screen (AID 743081); conditions: BG1Luc4E2 viability, CellTiter-Fluor, 22 h; series mostly up to 70.3 µM;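 further: compound given together with 17beta-estradiol as the ER stimulus; nearly all actives have a fitted effect of over 45% in size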
[14] = molecular target: Aromatase (Homo sapiens) (UniProt P11511); assay: qHTS assay to identify aromatase inhibitors (AID 743083); conditions: MCF-7 aro ERE, testosterone-driven ERE luciferase, 24 h; series mostly up to 70.3 µM; further: nearly all actives have a fitted effect of over 55% in size
[15] = qHTS assay for identifying genotoxic compounds that show differential cytotoxicity against isogenic chicken DT40 cell lines with known DNA damage response pathways - Rad54/Ku70 mutant cell line (AID 743015); conditions: DT40 Rad54/Ku70 mutant viability, CellTiter-Glo, 40 h; series mostly up to 66.8 µM; further: nearly all actives have a fitted effect of over 60% in size; further: potency means the concentration at half of the fitted maximal effect
[16] = qHTS assay to identify small molecule antagonists of the thyroid receptor (TR) signaling pathway - cell viability counter screen (AID 743064); conditions: GH3.TRE-Luc viability, CellTiter-Fluor, 24 h; series mostly up to 70.3 µM; further: nearly all actives have a fitted effect of over 50% in size
In short: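 In-well cytotoxicity read by CellTiter-Fluor (30 min, 37 C) following 23.5 h exposure of GH3 cells bearing a TRE-luciferase sensor. Compounds were added alongside 1 nM (final) T3 to drive TR transactivation.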

[17] = molecular target: Androgen receptor (Homo sapiens) (UniProt P10275); assay: qHTS assay to identify small molecule antagonists of the androgen receptor (AR) signaling pathway (AID 743035; active means well fitted inhibition curve with a large enough effect in the signal ratio in the repeat runs, not every such curve was filed as active; inconclusive means weak or mixed curves, or effect the other way; inactive means no such curve, though single readings can be large or run the other way; the % refers to the signal ratio); conditions: HEK293 AR-UAS-bla, R1881-stimulated, beta-lactamase FRET, 16 h; series mostly up to 58.5 µM
In short: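 Fluorescence from a beta-lactamase FRET substrate (LiveBLAzer B/G, 2 h, room temperature) measured inhibition of R1881-stimulated signaling in GeneBLAzer AR-UAS-bla HEK293 cells exposed to compound for 16 h at 37C.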

[18] = molecular target: Androgen receptor (Homo sapiens) (UniProt P10275); assay: qHTS assay to identify small molecule agonists of the androgen receptor (AR) signaling pathway (AID 743036; active means well fitted activation curve with a large enough effect in the signal ratio in the repeat runs, with a control signal flat, not every such curve was filed as active; inconclusive means weak or mixed curves, or effect the other way; inactive means no such curve, though single readings can be large or run the other way; the % refers to the signal ratio); conditions: HEK293 AR-UAS-bla GripTite, beta-lactamase FRET ratio, 16 h; series mostly up to 62.4 µM
In short: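 Activation was read as beta-lactamase FRET signal from LiveBLAzer B/G substrate, added for 2 h at room temperature. Before that, GeneBLAzer AR-UAS-bla GripTite (HEK293) cells had 16 h compound exposure at 37C.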

[19] = molecular target: Androgen receptor (Homo sapiens) (UniProt P10275); assay: qHTS assay to identify small molecule agonists of the androgen receptor (AR) signaling pathway using the MDA cell line (AID 743040; further: nearly all actives have a fitted effect of over 20% in size); conditions: MDA-kb2 AR-luc cells, MMTV luciferase, 16 h, stronger effect = higher value; series mostly up to 70.3 µM
In short: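 Human breast carcinoma MDA-kb2 reporter cells (MMTV-luc, AR/GR elements) were treated for 16 h at 37C in 0% CO2 following a 5 h settling period. Signal was quantified by ONE-Glo luminescence.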

[20] = molecular target: Androgen receptor (Homo sapiens) (UniProt P10275); assay: qHTS assay to identify small molecule antagonists of the androgen receptor (AR) signaling pathway using the MDA cell line (AID 743042; further: nearly all actives have a fitted effect of over 55% in size); conditions: MDA-kb2 AR-luc, MMTV luciferase, R1881 antagonist, 16 h; series mostly up to 70.3 µM
In short: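 MDA-kb2 breast carcinoma cells carrying MMTV-luciferase (AR/GR responsive) were co-treated with compounds and the agonist R1881 for 16 h at 37C. Inhibition read as ONE-Glo luminescence; CellTiter-Fluor fluorescence measured in parallel for cytotoxicity.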

Sequence of Aromatase (Homo sapiens) (P11511 whole entry, looked up): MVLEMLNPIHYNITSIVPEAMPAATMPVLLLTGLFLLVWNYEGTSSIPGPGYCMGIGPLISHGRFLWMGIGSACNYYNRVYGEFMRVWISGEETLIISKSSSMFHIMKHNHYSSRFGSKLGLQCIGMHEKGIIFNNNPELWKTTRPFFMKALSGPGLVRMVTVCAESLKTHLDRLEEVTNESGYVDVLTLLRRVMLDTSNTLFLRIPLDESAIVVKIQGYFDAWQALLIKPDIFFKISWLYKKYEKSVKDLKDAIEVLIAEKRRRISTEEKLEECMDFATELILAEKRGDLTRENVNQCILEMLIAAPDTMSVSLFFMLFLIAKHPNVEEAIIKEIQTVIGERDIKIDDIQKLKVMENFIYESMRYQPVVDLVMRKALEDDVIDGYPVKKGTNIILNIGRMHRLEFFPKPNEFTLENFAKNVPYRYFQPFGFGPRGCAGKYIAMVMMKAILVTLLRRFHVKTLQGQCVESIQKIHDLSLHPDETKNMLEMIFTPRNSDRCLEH
Sequence of Estrogen receptor (Homo sapiens) (P03372 whole entry, looked up): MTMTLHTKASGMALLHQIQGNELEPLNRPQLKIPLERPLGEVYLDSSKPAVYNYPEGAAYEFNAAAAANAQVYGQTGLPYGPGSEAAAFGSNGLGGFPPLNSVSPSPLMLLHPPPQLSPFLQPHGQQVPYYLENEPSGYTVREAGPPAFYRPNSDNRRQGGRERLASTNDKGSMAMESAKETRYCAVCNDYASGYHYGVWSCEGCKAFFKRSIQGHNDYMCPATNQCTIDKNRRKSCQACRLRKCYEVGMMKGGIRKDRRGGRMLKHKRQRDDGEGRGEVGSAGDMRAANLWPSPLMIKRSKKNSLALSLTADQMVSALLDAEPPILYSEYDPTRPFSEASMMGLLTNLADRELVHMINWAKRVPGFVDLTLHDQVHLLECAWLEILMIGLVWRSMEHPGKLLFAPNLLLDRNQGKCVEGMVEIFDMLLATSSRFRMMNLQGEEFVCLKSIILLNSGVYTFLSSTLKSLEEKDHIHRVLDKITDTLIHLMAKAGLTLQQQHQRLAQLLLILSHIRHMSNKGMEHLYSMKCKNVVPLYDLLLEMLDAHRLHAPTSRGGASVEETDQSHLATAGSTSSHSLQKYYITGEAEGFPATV
Sequence of Androgen receptor (Homo sapiens) (P10275 whole entry, looked up): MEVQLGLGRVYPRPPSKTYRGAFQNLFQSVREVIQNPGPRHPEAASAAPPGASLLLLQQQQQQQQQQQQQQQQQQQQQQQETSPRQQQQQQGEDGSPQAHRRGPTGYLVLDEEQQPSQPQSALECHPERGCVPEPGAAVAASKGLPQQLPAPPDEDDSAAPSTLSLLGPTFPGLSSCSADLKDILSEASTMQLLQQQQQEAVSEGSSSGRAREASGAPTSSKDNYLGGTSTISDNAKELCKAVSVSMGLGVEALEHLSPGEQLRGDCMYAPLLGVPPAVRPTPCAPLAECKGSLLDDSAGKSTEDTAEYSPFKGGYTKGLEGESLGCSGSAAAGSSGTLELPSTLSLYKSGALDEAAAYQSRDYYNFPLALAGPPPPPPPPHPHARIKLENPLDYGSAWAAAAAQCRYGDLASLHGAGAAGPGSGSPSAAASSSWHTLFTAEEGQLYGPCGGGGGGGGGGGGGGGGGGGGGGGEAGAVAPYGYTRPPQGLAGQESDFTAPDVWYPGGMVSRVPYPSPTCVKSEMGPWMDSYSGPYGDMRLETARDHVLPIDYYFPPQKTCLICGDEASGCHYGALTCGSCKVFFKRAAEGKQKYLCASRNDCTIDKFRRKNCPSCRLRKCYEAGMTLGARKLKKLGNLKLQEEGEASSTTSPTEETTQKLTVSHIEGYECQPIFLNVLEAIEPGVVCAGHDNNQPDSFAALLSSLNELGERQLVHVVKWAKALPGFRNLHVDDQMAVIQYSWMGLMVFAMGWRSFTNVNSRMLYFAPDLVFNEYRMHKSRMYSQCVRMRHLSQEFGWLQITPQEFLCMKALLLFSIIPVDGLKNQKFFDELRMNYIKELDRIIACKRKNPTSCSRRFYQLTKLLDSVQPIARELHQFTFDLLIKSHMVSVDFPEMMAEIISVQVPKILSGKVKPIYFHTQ

SMILES	outcome [1]	Potency [2]	Potency [3]	outcome [4]	outcome [5]	Potency [6]	outcome [7]	Potency [8]	Potency [9]	Potency [10]	Potency [11]	Potency [12]	outcome [13]	Potency [14]	Potency [15]	Potency [16]	Potency [17]	outcome [18]	outcome [19]	outcome [20]
CC(C)NC(=O)N1CC(=O)N(c2cc(Cl)cc(Cl)c2)C1=O	inactive	inactive	54.5 µM (active)	inactive	inactive	inactive	inactive	inactive	inactive	inactive	inactive	inactive	inactive	inactive						
CON(C)C(=O)Nc1ccc(Cl)c(Cl)c1	inactive		inactive	inactive	inactive		inactive	inactive	inactive	inactive	inactive		inactive	inactive	inactive and 54.5 µM (active)	inactive				
NCCc1ccc(O)cc1	inactive	inactive	inactive	inactive	inactive	inactive	inactive	inactive	inactive	inactive	inactive and 68 µM (active)	inactive	inactive	inactive		inactive				
CCCCCCCCCl	inactive	inactive	inactive	inactive	inactive	inactive	inactive	inactive		inactive	inactive	inactive	inactive	inactive		inactive				
CCOP(=S)(OCC)SCCSCC	inactive	inactive		inactive	inactive	inactive	inactive		inactive				inactive	inactive	inactive	inactive				
CC(C)C#N	inactive	inactive	inactive	inactive	inactive	inactive	inactive		inactive				inactive	inactive		inactive				
CCOP(=S)(OCC)Oc1cnc2ccccc2n1	inactive	54.5 µM (active)	27.3 µM (active)	inactive	inactive	inactive	inactive	inactive	inactive	inactive and 17.4 µM [inconclusive] (active)	inactive and 15.4 µM (active)	inactive	inactive	inactive		inactive				
Nc1ccc(Br)cc1	inactive	inactive	inactive	inactive	inactive	inactive	inactive	3.47 µM [inconclusive] (active)	inactive	inactive	inactive	inactive	inactive	inactive		inactive				
CC(=O)C=C(C)C	inactive	inactive	inactive	inactive	inactive	inactive	inactive	inactive	inactive	inactive	inactive	inactive	inactive	inactive		inactive				
COC(=O)NC(=S)Nc1ccccc1NC(=S)NC(=O)OC	inactive	61.1 µM (active)	61.1 µM (active)	inactive	inactive	inactive	inactive	inactive		inactive	inactive	inactive	inactive	inactive		inactive				
CCNc1nc(NC(C)(C)C)nc(SC)n1	inactive		60.3 µM (active)	inactive	inactive		inactive	inactive	inactive	inactive	inactive	inactive	inactive	inactive	54.5 µM (active)	inactive				
CCCCCCCCCCCC#N	inactive	inactive	inactive	inactive	inactive	inactive	inactive		inactive				inactive	inactive		inactive				
C[C@]12CC[C@H]3[C@@H](CC[C@@]45O[C@@H]4C(O)=C(C#N)C[C@]35C)[C@@H]1CC[C@@H]2O	inactive	inactive and 61.1 µM (active)	inactive and 27.3 µM (active)	inactive	inactive				inactive				inactive	inactive						
c1cc2c3c(cccc3c1)CC2	inactive		inactive	inactive	inactive	inactive	inactive	inactive	inactive	inactive	inactive	inactive	inactive	inactive	inactive and 61.1 µM (active)	inactive	inactive	inactive	inactive	inactive
COC(=O)c1ccccc1C(=O)OC	inactive	inactive	inactive	inactive	inactive	inactive	inactive	inactive	inactive	inactive	inactive	inactive	inactive	inactive		inactive				
CC(C)OC(=O)Nc1cccc(Cl)c1	inactive	inactive	inactive	inactive	inactive	inactive	inactive	inactive	inactive	inactive	inactive		inactive	inactive		inactive				
Nc1ccc(Cc2ccc(N)cc2)cc1	inactive	inactive	inactive and 48.6 µM (active)	inactive	inactive	inactive	inactive		inactive				inactive	inactive		inactive				
Clc1ccccc1Cl	inactive	inactive	inactive	inactive	inactive	inactive	inactive		inactive				inactive	inactive		inactive				
Cc1cc(Cl)ccc1O	inactive	inactive	inactive	inactive	inactive	inactive	inactive		inactive				inactive	inactive		inactive				
